# Data published in PubChem BioAssay.
# Active and inactive are the calls of the source.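 How the source made its calls, unless noted: active means growth inhibition above 50% at the single 2 µM test dose, taken to imply half-maximal potency below 2 µM; inactive means the rest.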
# Assay: antimalarial activity against Dd2 strain (AID 2302);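 further: 0% = DMSO untreated growth and 100% = chloroquine plus artemisinin killed control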
# Settings: P. falciparum Dd2 in RBCs, LDH growth readout, 72 h; at 2 µM; stronger effect = higher value
row,Compound,growth inhibition
1,CCN(CC)Cc1cc(Nc2ccnc3cc(Cl)ccc23)ccc1O,99% (active)
2,CCOc1ccc2nc3cc(N)ccc3c(N)c2c1,70% (active)
3,CCCCCCCC/C=C\CCCCCCCC(=O)NCc1ccc(O)c(OC)c1,93% (active)
4,COc1cc2c(Nc3ccc(Br)cc3F)ncnc2cc1OCC1CCN(C)CC1,16% (inactive)
5,Cc1nc(N)nc(N)c1-c1ccc(Cl)c(Cl)c1,-1% (inactive)
6,COc1cc2c(cc1OC)-c1cc(=Nc3c(C)cc(C)cc3C)n(C)c(=O)n1CC2,29% (inactive)
7,CCCCc1ccc2nc(NC(=O)OC)[nH]c2c1,1% (inactive)
8,O=C(Nc1cccc(C2=NCCN2)c1)Nc1cccc(C2=NCCN2)c1,99% (active)

# Assay: HepG2 cytotoxicity, primary screen, cytotoxicity control for P. falciparum antimalarial project, cell-based, ATP luminescence (AID 2303;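 active means inhibition above 50%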;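 further: 0% = DMSO wells and 100% = digitonin-killed cells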)
# Settings: HepG2 viability, 24-48 h, at 10 µM, stronger effect = higher value
row,Compound,inhibition
1,CCN(CC)Cc1cc(Nc2ccnc3cc(Cl)ccc23)ccc1O,-2% (inactive)
2,CCOc1ccc2nc3cc(N)ccc3c(N)c2c1,8% (inactive)
3,CCCCCCCC/C=C\CCCCCCCC(=O)NCc1ccc(O)c(OC)c1,-7% (inactive)
4,COc1cc2c(Nc3ccc(Br)cc3F)ncnc2cc1OCC1CCN(C)CC1,10% (inactive)
5,Cc1nc(N)nc(N)c1-c1ccc(Cl)c(Cl)c1,66% (active)
6,COc1cc2c(cc1OC)-c1cc(=Nc3c(C)cc(C)cc3C)n(C)c(=O)n1CC2,14% (inactive)
7,CCCCc1ccc2nc(NC(=O)OC)[nH]c2c1,26% (inactive)
8,O=C(Nc1cccc(C2=NCCN2)c1)Nc1cccc(C2=NCCN2)c1,16% (inactive)
